Test results as given in PubChem BioAssay.
Results filed as inconclusive are left out. Active and inactive are the calls of the source.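 The calls were made as follows, unless noted: active = growth inhibition above a set limit, 3 SD over mean compound inhibition, in both replicates (cut at about 43% in these data); inconclusive = above the limit in only one replicate; inactive = at or below the limit in both replicates.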

Key:
[1] = Her2 expression decrease, cell viability multiplex – SKBR3 breast tumor cells, AlphaScreen, ATP viability, primary screen (AID 461;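 active = Her2 level under about 52% in both replicate screens, with viability over 70% of control, limit read from the data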;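 as to Her2 level: lower value means less Her2 protein in the cells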;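 as to viability: percent of carrier control wells set as 100% viability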); conditions: SKBR3 Her2 protein level, 18-24 h, measured here: SKBR3 viability, ATP luminescence, at 10 µM
[2] = target: Receptor tyrosine-protein kinase erbB-2 (Homo sapiens) (UniProt P04626); test: as above; conditions: 18-24 h, at 10 µM, stronger effect = lower value
Sequence of Receptor tyrosine-protein kinase erbB-2 (Homo sapiens) (P04626 whole entry, looked up): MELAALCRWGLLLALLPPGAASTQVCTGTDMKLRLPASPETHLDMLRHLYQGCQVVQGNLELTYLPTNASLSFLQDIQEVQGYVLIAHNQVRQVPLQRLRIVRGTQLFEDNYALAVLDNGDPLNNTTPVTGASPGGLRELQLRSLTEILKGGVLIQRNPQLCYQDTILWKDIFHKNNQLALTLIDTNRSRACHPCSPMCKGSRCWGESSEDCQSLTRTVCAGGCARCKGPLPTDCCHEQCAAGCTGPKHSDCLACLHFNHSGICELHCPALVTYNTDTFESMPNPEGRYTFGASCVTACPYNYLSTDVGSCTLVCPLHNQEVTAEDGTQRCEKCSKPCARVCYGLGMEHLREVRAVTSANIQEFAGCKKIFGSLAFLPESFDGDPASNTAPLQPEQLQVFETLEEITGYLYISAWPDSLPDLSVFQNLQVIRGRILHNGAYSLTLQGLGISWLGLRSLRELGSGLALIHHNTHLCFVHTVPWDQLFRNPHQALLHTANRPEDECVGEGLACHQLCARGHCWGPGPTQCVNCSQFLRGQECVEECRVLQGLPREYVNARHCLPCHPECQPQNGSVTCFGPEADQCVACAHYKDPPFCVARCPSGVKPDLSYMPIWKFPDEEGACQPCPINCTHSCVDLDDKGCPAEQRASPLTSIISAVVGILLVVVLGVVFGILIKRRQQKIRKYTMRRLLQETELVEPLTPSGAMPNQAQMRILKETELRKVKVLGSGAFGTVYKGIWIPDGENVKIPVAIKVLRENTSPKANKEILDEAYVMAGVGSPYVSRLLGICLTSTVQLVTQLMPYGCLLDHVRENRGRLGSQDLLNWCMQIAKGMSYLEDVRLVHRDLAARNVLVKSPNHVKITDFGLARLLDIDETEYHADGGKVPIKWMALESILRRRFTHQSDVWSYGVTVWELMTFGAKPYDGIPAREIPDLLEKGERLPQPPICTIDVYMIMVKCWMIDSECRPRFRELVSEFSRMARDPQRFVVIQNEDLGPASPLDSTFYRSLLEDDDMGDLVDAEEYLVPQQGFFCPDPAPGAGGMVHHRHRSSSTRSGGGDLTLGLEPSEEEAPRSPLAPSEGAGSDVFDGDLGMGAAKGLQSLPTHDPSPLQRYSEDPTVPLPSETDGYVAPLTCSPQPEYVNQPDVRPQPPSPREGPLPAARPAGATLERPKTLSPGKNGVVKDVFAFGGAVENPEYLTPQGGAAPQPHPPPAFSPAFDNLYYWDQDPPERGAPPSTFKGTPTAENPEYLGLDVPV

[3] = reduced viability of SK-BR-3 breast cancer cells – cell-based, 24 h, human, pilot screen (AID 572;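 active = viability at or below 10% of carrier control in both of two separate runs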;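 also: compound exposure lasted between 18 and 24 h rather than exactly 24 h; 100% = carrier-treated control wells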); conditions: SK-BR-3 viability, CellTiter-Glo luminescence, at 10 µM, stronger effect = lower value
[4] = HUVEC growth inhibition – cell-based, human, primary screen (AID 575;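 active = viability at or below 30% in both replicate assays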;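 also: 100% = median of untreated cell wells with 0.1% DMSO on each plate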); conditions: HUVEC proliferation, CellTiter-Glo luminescence, 72 h; at 10 µM; stronger effect = lower value
[5] = MRP1 drug-resistance reversers in H69AR cells – cell-based, doxorubicin co-treatment, pilot screen (AID 601;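 active = viability loss from added drug above about 55%, and viability with drug at most 40%, in both replicates, limit read from the data, passing the limit was not always enough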); conditions: CellTiter-Glo, 72 h, at 10 µM; for differential viability (reversal): stronger effect = higher value
[6] = yeast transport mutant growth inhibition pilot in 384-well plates, post-Golgi transport modulator project (AID 636; in the data active = inhibition above about 31%); conditions: absorbance 615 nm, about 18 h, stronger effect = higher value
[7] = growth suppression of yeast trafficking mutant, preliminary HTS, modulators of trafficking downstream of Golgi apparatus project, 1536-format plate, OD 615 nm (AID 637; in the data active = inhibition above about 30%); conditions: yeast transport mutant growth, absorbance 615 nm, 18 h; stronger effect = higher value
[8] = S. cerevisiae growth inhibition in restrictive medium, OD615, pilot screen, restrictive growth control, yeast lifespan reduction project (AID 706); conditions: OD615, 48 h, at 10 µM, stronger effect = higher value;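 also: modified DeaD lifespan yeast strain shifted to restrictive glucose medium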
[9] = doxorubicin toxicity protection in MRP-1 cells – H69AR cells, CellTiter-Glo, duplicate, MRP-1 activator project, pilot screen (AID 807;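 active = viability increase at or above a cutoff of the median across tested compounds plus 3 SD, cut at about 8.5% in these data, passing the limit was not always enough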;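 also: compound pretreatment 18-22 h then 72 h combined with doxorubicin; 0% = doxorubicin alone and 100% = vehicle without doxorubicin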); conditions: H69AR viability with doxorubicin, CellTiter-Glo luminescence; at 10 µM; stronger effect = higher value
[10] = viability of HCT116 without oncogenic beta-catenin – human colon tumor cells, pilot screen (AID 823;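 active = cell viability at or below a set limit in both duplicate runs, the limit being the all-compound median minus 4 SD, cut at about 23% in these data, passing the limit was not always enough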;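 also: 0% = wells killed by 20 µM Hyamine and 100% = untreated DMSO cell wells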); conditions: HCT116 beta-catenin knockout viability, CellTiter-Glo, 60 h; at 10 µM; stronger effect = lower value
[11] = viability of PTEN-null HCT116 cells – cell-based, HCT116 clonal line, CellTiter-Glo, pilot screen (AID 824;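 active = viability at or below 27.92% in each of two runs, the all-compound median minus 4 SD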;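 also: 0% = 20 µM Hyamine control and 100% = vehicle cell control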); conditions: HCT116 PTEN-deleted viability, 60 h, at 10 µM, stronger effect = lower value
[12] = RAM pathway blockade in budding yeast – dse1pr::URA3 reporter, 5-FOA selection, pilot screen (AID 869;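 active = inhibition over a set limit, the all-compound mean plus 3 SD, in both replicate runs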;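 also: 0% = DMSO wells with no growth and 100% = 10 µM 1-NA-PP1 with full growth; RAM network block rescues cells from 5-FOA so hits raise OD615 growth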); conditions: S. cerevisiae dse1pr::URA3 5-FOA growth, OD615, 2 d; at 10 µM; stronger effect = higher value; strain carries analog-sensitive mutant Cbk1 kinase
[13] = RAM signaling pathway blockade in yeast – S. cerevisiae, Pdr1DBD-CYC8 efflux-inhibited sensitized strain, primary screen (AID 1298;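 active = RAM network inhibition above 8.4% in each of two replicates, 3 SD over the compound average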;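 also: 0% = DMSO untreated cells without growth and 100% = 10 µM 1-NA-PP1 full growth; higher means more yeast growth rescued from 5-FOA killing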); conditions: S. cerevisiae cbk1-as DSE1-URA3 strain, 5-FOA growth OD615, 2 d; at 50 µM; stronger effect = higher value
[14] = S. cerevisiae growth inhibition in permissive medium (OD615), pilot counter-assay for S. cerevisiae lifespan shortening project, permissive growth control (AID 705;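 active = growth inhibition above 25% in both replicates, a cutoff set 3 SD above the mean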); conditions: OD615, 24 h, at 10 µM, stronger effect = higher value
[15] = H69AR cell proliferation blockers – human, duplicate replicates, primary screen (AID 580;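 active = viability at or under a set limit in both replicates, limit being median viability minus 3 SD, cut at about 48% in these data, passing the limit was not always enough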;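 also: 100% = mean luminescence of untreated wells and 0% = no signal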); conditions: H69AR lung tumor cells viability, ATP luminescence, 72 h; at 10 µM; stronger effect = lower value
[16] = H69AR cells + 2 uM doxorubicin, measured here: viability with 2 uM doxorubicin, stronger effect = lower value
[17] = H69AR cells, compound alone cytotoxicity

O=C(Nc1nc(-c2ccncc2)cs1)C1COc2ccccc2O1 (stereo unspecified)
inactive: Her2 level [2] 99.5% | viability [3] 83.5% | viability [4] 67.2% | differential viability (reversal) ([5]; H69AR cells + 2 uM doxorubicin) 4.21% | inhibition [6] 0.51% | inhibition [7] -8% | growth inhibition [8] 33.5% | viability increase [9] -5.71% | viability [10] 85.3% | viability [11] 83.9% | inhibition [12] 0.095% | RAM network inhibition [13] 7.12%
64.8%: viability [5, 17]
60.6%: viability [5, 16]
83.5%: viability [1]

C/C=C/COC(=O)c1[nH]c2c(c1C)C(=O)CC(c1ccc(N(C)C)cc1)C2 (stereo unspecified)
active: inhibition [7] 49.8%
inactive: Her2 level [2] 94% | viability [3] 92% | viability [4] 62.4% | differential viability (reversal) ([5]; H69AR cells + 2 uM doxorubicin) -30.1% | inhibition [6] 2% | growth inhibition [14] -10.2% | growth inhibition [8] -9.05% | viability increase [9] -2.69% | viability [10] 60.6% | viability [11] 66.6% | inhibition [12] 1.9% | RAM network inhibition [13] 4.88%
41.9%: viability [5, 17]
92%: viability [1]
72.1%: viability [5, 16]

CCOc1ccccc1NC(=O)C1CCCN(S(=O)(=O)c2cccc3cccnc23)C1 (stereo unspecified)
inactive: Her2 level [2] 94.5% | viability [3] 108% | viability [15] 78.1% | differential viability (reversal) ([5]; H69AR cells + 2 uM doxorubicin) -11.7% | inhibition [6] -6.13% | inhibition [7] 1.67% | growth inhibition [14] -4.4% | growth inhibition [8] -21% | viability increase [9] -3.58% | viability [10] 76.2% | viability [11] 71.9% | inhibition [12] 1.14% | RAM network inhibition [13] 4.95%
108%: viability [1]
89.8%: viability [5, 16]
78.1%: viability [5, 17]

Cc1nc2ccccc2c2oc(C(=O)NCC3COc4ccccc4O3)cc12 (stereo unspecified)
103%: viability [1]
88.3%: viability [5, 16]
inactive: Her2 level [2] 58.5% | viability [3] 103% | viability [15] 88.4% | differential viability (reversal) ([5]; H69AR cells + 2 uM doxorubicin) 0.085% | inhibition [6] 0.13% | inhibition [7] 6.33% | growth inhibition [14] -0.145% | growth inhibition [8] -3.1% | viability increase [9] -1.89% | viability [10] 61.2% | viability [11] 70.8% | inhibition [12] 1.69% | RAM network inhibition [13] 3.41%
88.4%: viability [5, 17]

CC1CCN(c2c(NCc3ccc(C(=O)N4c5ccccc5CC4C)cc3)c(=O)c2=O)CC1 (stereo unspecified)
48.7%: viability [5, 16]
inactive: viability [3] 95% | viability [4] 70.5% | differential viability (reversal) ([5]; H69AR cells + 2 uM doxorubicin) -11.5% | inhibition [6] -0.13% | inhibition [7] 2.33% | growth inhibition [14] -17.3% | growth inhibition [8] -17.2% | viability increase [9] -7.24% | viability [10] 72.1% | viability [11] 66.8% | inhibition [12] 2.15% | RAM network inhibition [13] 2.31%
37.2%: viability [5, 17]
active: viability [15] 37.2%

Cc1cc(=O)oc2cc(OCC#N)ccc12
93.3%: viability [5, 16]
99.4%: viability [5, 17]
inactive: viability [3] 112% | viability [4] 92.1% | viability [15] 99.4% | differential viability (reversal) ([5]; H69AR cells + 2 uM doxorubicin) 6.12% | inhibition [6] -5.07% | inhibition [7] 1.33% | growth inhibition [14] -4.47% | growth inhibition [8] -4.6% | viability increase [9] 1.11% | viability [10] 106% | viability [11] 96.1% | inhibition [12] 0.155% | RAM network inhibition [13] 3.55%

CCn1c(NC(=O)c2cccc(Cn3cc(Cl)cn3)c2)nc2ccccc21
inactive: Her2 level [2] 75% | viability [3] 93.5% | viability [4] 69% | differential viability (reversal) ([5]; H69AR cells + 2 uM doxorubicin) -8.54% | inhibition [6] -0.53% | inhibition [7] 0.16% | growth inhibition [14] -10.1% | growth inhibition [8] 7.82% | viability increase [9] -0.12% | viability [10] 40.3% | viability [11] 40.1% | inhibition [12] 0.95% | RAM network inhibition [13] 4.07%
93.5%: viability [1]
65.1%: viability [5, 16]
56.5%: viability [5, 17]

CCOC(=O)c1ccc(N=c2sc(C(=O)OC)cc(=O)n2Cc2ccco2)cc1
1.24%: viability [5, 16]
1.51%: viability [5, 17]
110%: viability [1]
active: Her2 level [2] -1.5% | viability [15] 1.51% | viability [10] 5.04% | viability [11] 1.63%
inactive: viability [3] 110% | differential viability (reversal) ([5]; H69AR cells + 2 uM doxorubicin) 0.27% | inhibition [6] -3.21% | inhibition [7] -1.33% | growth inhibition [14] -11.7% | growth inhibition [8] -2.14% | viability increase [9] -8.48% | inhibition [12] 1.42% | RAM network inhibition [13] 7.3%

COc1ccc(C2C(C(=O)Nc3cccnc3)=C(C)Nc3nc(-c4cccs4)nn32)cc1OC (stereo unspecified)
59%: viability [1]
87.8%: viability [5, 17]
75.7%: viability [5, 16]
inactive: Her2 level [2] 94.5% | viability [4] 90.5% | viability [15] 87.8% | differential viability (reversal) ([5]; H69AR cells + 2 uM doxorubicin) 12.1% | inhibition [6] 1.2% | inhibition [7] -6.17% | growth inhibition [14] -9.82% | growth inhibition [8] -8.04% | viability increase [9] -1.12% | viability [10] 106% | viability [11] 95.6% | inhibition [12] -0.09% | RAM network inhibition [13] -1.11%
